Among the data in PubChem BioAssay (Tox21) are Potency and outcome values, retold here.

Test [1] is described as follows: A CellTox Green Cytotoxicity Assay to monitor cytotoxicity in HepG2 cells - 0 hour (AID 1224882). Note: nearly all actives have a fitted effect of over 35% in size. The essentials: (§1)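 Measurements at 0, 8, 16, 24, 32 and 40 h of treatment captured CellTox Green fluorescence in HepG2 cells that had been co-plated with reagent and preincubated 5 h at 37 C/5% CO2.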
A short description of test [2]: A CellTox Green Cytotoxicity Assay to monitor cytotoxicity in HepG2 cells - 32 hour (AID 1224883). Note: nearly all actives have a fitted effect of over 50% in size. The procedure, abridged: as §1
The nature of test [3]: qHTS RealTime-Glo MT Cell Viability Assay in HepG2 cells - 16 hour (AID 1224885). Note: nearly all actives have a fitted effect of over 50% in size. The procedure, abridged: (§2)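 Tox21 10K library screened in qHTS format on HepG2 cells carrying RealTime-Glo reagents. Compounds were added after a 5 h preincubation, and the luminescent signal from continuous culture was measured repeatedly during 40 h treatment.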
In general terms: Quantitative high-throughput screening tests each substance at several concentrations.

The nature of test [4]: qHTS RealTime-Glo MT Cell Viability Assay in HEK293 cells - 24 hour (AID 1224886). Note: top concentration of the series differs between compounds; nearly all actives have a fitted effect of over 50% in size. The essentials:
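Luminescence generated by NanoLuc from substrate produced by living HEK293 cells served as the viability signal. Each value reflects the reading at its stated time point during continuous 40 h compound exposure at 37 C.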

Test [5] in a line: qHTS RealTime-Glo MT Cell Viability Assay in HEK293 cells - 8 hour (AID 1224887). Note: nearly all actives have a fitted effect of over 50% in size. Note: potency is the fitted concentration of half-maximal effect. The essentials:
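HEK293 + NanoLuc + prosubstrate, 600 cells/well; 5 h, 37 C/5% CO2; compound 23 nL in DMSO by pintool; 37 C; luminescence read at 0, 8, 16, 24, 32 and 40 h time points.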

A short description of test [6]: A CellTox Green Cytotoxicity Assay to monitor cytotoxicity in HEK293 cells - 16 hour (AID 1224888). Note: nearly all actives have a fitted effect of over 35% in size. The procedure, abridged: (§3)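 Tox21 screen in HEK293: membrane-impermeant cyanine dye fluoresces on binding dead-cell DNA; compound pinned 5 h post-seeding, plates held at 37 C, signal read repeatedly through 40 h.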
Test [7] can be described thus: qHTS RealTime-Glo MT Cell Viability Assay in HepG2 cells - 0 hour (AID 1224889). Note: nearly all actives have a fitted effect of over 50% in size. The procedure, abridged: as §2
Test [8] in a line: A CellTox Green Cytotoxicity Assay to monitor cytotoxicity in HepG2 cells - 8 hour (AID 1224890). Note: nearly all actives have a fitted effect of over 45% in size. The essentials: as §1
Test [9] can be described thus: qHTS assay to identify small molecule antagonists of the androgen receptor (AR) signaling pathway using the MDA cell line in the presence of 0.5 nM R1881 - cell viability counter screen (AID 1259242). Note: nearly all actives have a fitted effect of over 45% in size. The procedure, abridged:
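Concentration-response screen of compounds for toxicity in MDA-kb2 reporter cells: 16 hr at 37C with 0.5 nM R1881, endpoint live-cell protease fluorescence measured in the reporter wells.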

The target of test [10] is Estrogen receptor (Homo sapiens) (UniProt P03372). Kind of test: qHTS assay to identify small molecule antagonists of the estrogen receptor alpha (ER-alpha) signaling pathway using the BG1 cell line in the presence of 0.1 nM 17-beta-estradiol (AID 1259244). Note: nearly all actives have a fitted effect of over 50% in size. The procedure, abridged:
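Compounds were tested against 0.1 nM (final) 17beta-estradiol in VM7Luc4E2 cells, which express full-length ER-alpha and an ERE-luciferase reporter; luminescence was recorded following 22 h exposure.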

The nature of test [11]: qHTS assay to identify small molecule HDAC inhibitors (AID 1259364). Note: potency is the fitted concentration of half-maximal effect.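 Note: wild-type HCT-116 cells with endogenous class I/II HDAC activity; nearly all actives have a fitted effect of over 45% in size.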 The procedure, abridged: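 Screening used wild-type human colon HCT-116 cells incubated overnight, dosed with compounds for 2 hours, and assayed with a homogeneous luminogenic HDAC I/II reagent for 30 minutes at room temperature.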
Test [12] can be described thus: qHTS assay to identify small molecule HDAC inhibitors - cell viability counter screen (AID 1259365). The essentials:
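Luminescence from CellTiter-Glo, developed 30min at room temperature, reports viability of wild-type HCT-116 cells treated 2hr with compounds at 37 C and 5% CO2 after overnight plating.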

Test [13] is described as follows: qHTS assay to identify small molecule agonists of the sonic hedgehog signaling (Shh) pathway - cell viability counter screen (AID 1259366). Note: nearly all actives have a fitted effect of over 50% in size. Note: potency is the fitted concentration of half-maximal effect. The procedure, abridged: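 Cytotoxicity counter screen run in the same wells as the Shh reporter assay. NIH/3T3 cells carrying a Gli1 response element–driven luciferase were treated with DMSO-dissolved compounds for 24hr, and live-cell protease activity was measured with CellTiter-Fluor.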

Test [14] is described as follows: qHTS assay to identify small molecule antagonists of the sonic hedgehog signaling (Shh) pathway - cell viability counter screen (AID 1259367). Note: nearly all actives have a fitted effect of over 55% in size. Note: potency is the fitted concentration of half-maximal effect. The procedure, abridged: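 Fluorescence read-out (CellTiter-Fluor, 1 hr at 37C) taken after 23 hr compound treatment of 3T3 Gli1-Luc cells stimulated with conditioned medium. Cells were seeded at 2,000 per well and pre-incubated 4 hr.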

Test [15] can be described thus: qHTS assay to identify small molecule agonists of the sonic hedgehog signaling (Shh) pathway (AID 1259368; calls by dose curve;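 note: NIH/3T3-derived 3T3Gli1-Luc cells carrying a stable Gli1-driven firefly luciferase reporter; series mostly up to about 92 µM; nearly all actives have a fitted effect of over 15% in size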). The essentials: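 Hedgehog pathway agonism scored by increased firefly luciferase luminescence in 3T3Gli1-Luc cells treated 24 hr at 37 C; detection used a 30 min room-temperature reagent incubation.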
Test [16] is described as follows: qHTS assay to identify small molecule antagonists of the sonic hedgehog signaling (Shh) pathway (AID 1259369; calls by dose curve; note: nearly all actives have a fitted effect of over 45% in size). The procedure, abridged: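 NIH/3T3 stable Gli1-Luc clone, 2,000 cells/well, 4hr settle; cpd + conditioned medium 24hr; Luc reagent 30min RT; luminescence.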
The nature of test [17]: A CellTox Green Cytotoxicity Assay to monitor cytotoxicity in HEK293 cells - 8 hour (AID 1224884). Note: nearly all actives have a fitted effect of over 35% in size. The essentials:
as §3

The nature of test [18]: qHTS assay to identify small molecule antagonists of the estrogen receptor alpha (ER-alpha) signaling pathway using the BG1 cell line in the presence of 0.1 nM 17-beta-estradiol - cell viability counter screen (AID 1259241). Note: nearly all actives have a fitted effect of over 40% in size. The essentials: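 VM7Luc4E2, 4,000 cells/well, phenol red-free medium + 10% charcoal-stripped FBS; 24 hr plating; cpd + 0.1 nM E2 final, 22 hr 37C/5% CO2; CellTiter-Fluor 30 min, fluorescence.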

For test [19], the target named is Androgen receptor (Homo sapiens) (UniProt P10275). Nature of the test: qHTS assay to identify small molecule antagonists of the androgen receptor (AR) signaling pathway using the MDA cell line in the presence of 0.5 nM R1881 (AID 1259243). Note: nearly all actives have a fitted effect of over 50% in size. The procedure, abridged: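 With R1881 held at 0.5 nM (final), compound effects on MMTV-luciferase expression in MDA-kb2 cells were scored by luminescence after a 16 hr, 37C incubation.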
Sequence of Androgen receptor (Homo sapiens) (P10275 whole entry, looked up): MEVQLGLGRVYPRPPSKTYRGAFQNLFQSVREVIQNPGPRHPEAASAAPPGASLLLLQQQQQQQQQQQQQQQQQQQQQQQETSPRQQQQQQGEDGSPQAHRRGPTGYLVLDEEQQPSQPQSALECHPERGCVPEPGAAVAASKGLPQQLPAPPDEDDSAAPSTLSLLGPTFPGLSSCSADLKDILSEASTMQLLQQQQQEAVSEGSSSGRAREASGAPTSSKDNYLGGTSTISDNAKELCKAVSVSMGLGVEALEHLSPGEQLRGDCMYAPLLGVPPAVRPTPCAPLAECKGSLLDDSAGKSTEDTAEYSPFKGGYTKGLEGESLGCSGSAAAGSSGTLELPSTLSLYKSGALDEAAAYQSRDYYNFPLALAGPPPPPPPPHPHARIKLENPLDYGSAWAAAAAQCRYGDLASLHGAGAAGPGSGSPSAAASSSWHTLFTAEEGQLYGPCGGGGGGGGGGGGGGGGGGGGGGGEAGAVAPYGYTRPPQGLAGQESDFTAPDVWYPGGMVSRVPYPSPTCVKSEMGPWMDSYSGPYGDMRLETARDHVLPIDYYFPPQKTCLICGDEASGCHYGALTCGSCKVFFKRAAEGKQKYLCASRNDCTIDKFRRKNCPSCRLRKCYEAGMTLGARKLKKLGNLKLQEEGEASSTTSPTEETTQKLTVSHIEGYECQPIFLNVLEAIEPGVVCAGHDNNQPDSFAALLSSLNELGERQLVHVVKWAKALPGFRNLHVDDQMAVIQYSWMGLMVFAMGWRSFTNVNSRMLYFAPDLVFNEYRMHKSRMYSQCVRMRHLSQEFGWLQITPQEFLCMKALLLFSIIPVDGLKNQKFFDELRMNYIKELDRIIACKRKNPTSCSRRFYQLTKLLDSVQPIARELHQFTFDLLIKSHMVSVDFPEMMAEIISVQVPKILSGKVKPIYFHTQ

Test [20] in a line: qHTS assay to identify small molecule phospholipidosis (PLD) inducers (AID 1259344; active = well fitted curve in the direction sought with a large enough effect; an effect the other way counts as inactive or inconclusive). The procedure, abridged:
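Read-out is LipidTOX Red fluorescence (ex 595/em 615) imaged in HepG2 cells after 24 h compound exposure at 37 C, with Hoechst nuclear counterstain (ex 352/em 461) allowing per-cell normalisation.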

Values without a mark were called inactive. Inconclusive results are not listed. Active and inactive are the calls of the source. Unless noted, calls come from the whole dose curve; as a rule, active = well fitted curve in the direction sought with a large enough effect in the repeat runs; inconclusive = weak or mixed curves; inactive = no such curve, though single readings can be large; an effect the other way counts as inactive or inconclusive.

Sequence of Estrogen receptor (Homo sapiens) (P03372 whole entry, looked up): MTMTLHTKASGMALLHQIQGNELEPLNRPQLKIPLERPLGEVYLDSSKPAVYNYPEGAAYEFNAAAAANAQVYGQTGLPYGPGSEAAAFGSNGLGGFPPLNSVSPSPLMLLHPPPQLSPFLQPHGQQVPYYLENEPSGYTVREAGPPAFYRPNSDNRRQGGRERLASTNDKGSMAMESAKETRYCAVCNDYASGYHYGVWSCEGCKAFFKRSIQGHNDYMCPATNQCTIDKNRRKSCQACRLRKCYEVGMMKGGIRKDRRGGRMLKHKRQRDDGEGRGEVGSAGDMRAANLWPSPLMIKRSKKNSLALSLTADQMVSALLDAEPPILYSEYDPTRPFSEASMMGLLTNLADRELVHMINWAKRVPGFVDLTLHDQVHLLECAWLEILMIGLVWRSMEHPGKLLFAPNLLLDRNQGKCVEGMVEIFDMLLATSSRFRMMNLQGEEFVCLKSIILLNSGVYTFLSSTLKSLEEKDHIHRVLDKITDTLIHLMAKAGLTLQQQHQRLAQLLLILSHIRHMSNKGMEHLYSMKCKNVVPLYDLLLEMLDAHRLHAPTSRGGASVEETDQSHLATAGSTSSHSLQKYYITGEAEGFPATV

As to `CC(CC=O)CC(C)(C)C` (stereo unspecified), the Potency result in test [1], in test [2], in [4], in [5], in test [7] and in test [11] was “inactive” each time. The Potency result in test [13], in test [14] and in test [16] was “inactive” throughout. Moreover, the call in test [3], in test [6], in test [8], in test [9], in test [10] and in [12] was inactive. Also, the result in test [15] was inactive.

With `CCOC(=O)C(=O)CCCCCCl`, the Potency entry in [2], in test [4], in [5], in test [7], in test [19] and in test [11] was “inactive” throughout. Also, the Potency result in test [13], in test [14] and in [16] was “inactive” throughout. Further, the call in test [17], in test [3], in test [6], in [8], in test [18] and in test [9] was inactive. In addition, the outcome in test [12] was inactive.

`C[N+](C)(CCOc1ccccc1)Cc1cccs1`: the Potency entry in test [1], in [4], in test [5], in [7], in test [19] and in test [11] was “inactive” in each case. The Potency entry in test [13] and in [16] was “inactive” in each case. Also, the compound was called inactive in test [17], in test [3], in test [6], in test [8], in [18] and in test [9]. Further, the result in test [20] and in test [15] was inactive.

Consider `O=C1c2ccccc2C(=O)c2cc(O)ccc21`, for which the Potency entry in test [1], in [2], in test [7], in test [13], in [14] and in test [16] was “inactive” each time. Besides, the compound was called inactive in [3], in test [6], in [8], in [18], in test [9] and in [12]. Further, the Potency in test [5] was 55 µM (active); in test [11], 7.7 µM (active).

As for `O=C(O)CCCC[P+](c1ccccc1)(c1ccccc1)c1ccccc1`, the Potency result in test [1], in test [4], in [5], in test [7], in test [11] and in test [13] was “inactive” in each case. In addition, the Potency result in [14] and in test [16] was “inactive” each time. Also, the compound was classed as inactive in test [17], in [3], in test [6], in test [8], in test [18] and in [9]. Also, the compound was classed as inactive in test [15].

Turning to `CC1=NN(c2cc(S(=O)(=O)O)ccc2Cl)C(=O)C1N=Nc1ccccc1` (stereo unspecified), the Potency result in [1], in test [2], in test [4], in [5], in test [7] and in [11] was “inactive” in each case. In addition, the call in test [3], in [6], in test [8], in test [10], in [12] and in test [15] was inactive. Also, the Potency was 13.7 µM (active) in test [13] and 27.3 µM (active) in test [14].

Turning to `Clc1cc(Cl)cc(Cl)c1`, the Potency result in test [1], in test [2], in test [4], in [5], in test [7] and in test [11] was “inactive” each time. Besides, the Potency entry in test [13], in [14] and in test [16] was “inactive” throughout. The compound was called inactive in test [3], in test [6], in test [8], in test [18], in test [9] and in test [15].

For `CCCCCCCCCCCCSC`, the Potency result in [1], in [2], in test [4], in [5], in test [7] and in test [11] was “inactive” each time. Moreover, the Potency result in test [13], in test [14] and in [16] was “inactive” each time. The compound was classed as inactive in test [3], in test [6], in test [8], in test [18], in test [9] and in test [12].
